Outcome data for 13 compounds are collected here from PubChem BioAssay (EPA / NIEHS).

Inconclusive results are not listed. Activity calls are given as the source filed them. The calls were made as follows: active = hit-call score of the fitted dose curve at least 0.9, where 1 is the maximum; inconclusive = response in the unintended direction; inactive = score below 0.9.

The nature of this experiment: TOX21_TR_RXR_BLA_Antagonist_Followup_viability: Viability Assessment in the Tox21 Thyroid Hormone Receptor beta Retinoid X Receptor alpha (RXRa) Antagonism Beta-lactamase (BLA) Follow-Up Assay (AID 2283979). An excerpt:
GeneBLAzer RXRa-UAS-bla HEK293T assay (RXRa-bla) (ThermoFisherScientific Catalog No. K1697) was run in qHTS 1536 well format as a secondary assay for specificity of response in the TOX21_TR_GH3_LUC_Agonist assay.TOX21_TR_RXR_BLA_Antagonist_Followup_viability is a component of the TOX21_TR_RXR_BLA_Antagonist_Followup assay. This component measures cell viability using the CellTiter-Glo Luciferase-coupled ATP quantitation.The assay component endpoint TOX21_TR_RXR_BLA_Antagonist_Followup_viability was analyzed with bidirectional fitting relation to DMSO as the negative control and baseline of activity. Using a type of viability reporter, loss-of-signal activity can be used to understand changes in viability. To generalize the intended target to other relatable targets, this assay endpoint is annotated to cell cycle, where the subfamily is cytotoxicity.
Cell Media Required: Growth (90% DMEM/F-12, 10% Fetal Bovine Calf Serum, 100U/ml Penicillin, 100 ug/ml Streptomycin), Assay (10ng/mL sodium selenite, 10 ug/mL humanapo-transferrin, 10 uM ethanolamine, 10 ug/mL insulin, 500 ug/mL bovine serum albumin (BSA))Assay Protocol: RXRa-bla cells were seeded at 2,500/well in 6 uL of the assay medium containing phenol red-free DMEM with 2% charcoal-stripped FBS in 1,536-well black-wall/clear-bottom plates (Greiner Bio-One North America) usinga Multidrop Combi dispenser. After5-h incubation at 37C/5% CO2 for cell attachment, 23 nL of follow-up compounds dissolved in DMSO, 11 concentrations in triplicate, and the positive control (9-cis retinoic acid) were transferred to the assay plates using a Pintool station. The assay plates were incubated at 37C/5% CO2 for 16h. One microliter of LiveBLAzer FRET-B/GCCF4-AM substrate (Life Technologies) was added to each well using an FRD. After 2-h incubation at room temperature, the fluorescence intensity was measured using an Envision plate reader (Perkin Elmer). Data were expressed as the ratio of 460:530 nm.
As to `C[C@]12CC[C@H]3[C@@H](CCC4=C(Cl)C(=O)CC[C@@]43C)[C@@H]1CC[C@@H]2O`, the outcome was inactive.

Turning to `CC[C@H]1C[C@H]2[C@@H]3CCC4=CC(=O)CC[C@@H]4[C@H]3CC[C@]2(C)[C@H]1O`, the compound was called inactive.

With `O=c1oc2ccccc2c(O)c1Cc1c(O)c2ccccc2oc1=O`, the compound was called inactive.

`CCN(CC)CCO[C@H]1CC[C@@]2(C)C(=CC[C@@H]3[C@@H]2CC[C@]2(C)C(=O)CC[C@@H]32)C1`: the call was inactive.

On to `CC[C@]1(O)CC[C@H]2[C@@H]3CCC4=CCCC[C@@H]4[C@H]3CC[C@@]21C`, for which the outcome was inactive.

As to `O=C(N[C@@H]1N=C(c2ccccc2F)c2cccc3c2N(CC3)C1=O)c1cc2ccccc2[nH]1`, the compound was classed as inactive.

For the compound `CCC(COC(=O)c1cc(OC)c(OC)c(OC)c1)(c1ccccc1)N(C)C` (stereo not drawn), the compound was classed as inactive.

For `CC(=O)[C@H]1CC[C@H]2[C@@H]3CC[C@@H]4C[C@H](O)CC[C@]4(C)[C@H]3CC[C@]12C`, the outcome was inactive.

In the case of `CN1C(=O)[C@@H](NC(=O)c2cc3ccccc3[nH]2)N=C(c2ccccc2)c2ccccc21`, the outcome was inactive.

With `O=C1OC2(c3cc(Br)c(O)cc3Oc3c2cc(Br)c(O)[c]3[Hg])c2ccccc21` (stereo not drawn), the compound was called inactive.

As for `COC1=CC(=O)O[C@@H](/C=C/c2ccc3c(c2)OCO3)C1`, the compound was classed as inactive.

For `CC[n+]1ccccc1`, the call was inactive.

On to `C=CC[C@]1(O)CC[C@H]2[C@@H]3CCC4=CC(=O)CCC4=C3C=C[C@@]21C`, for which the compound was classed as inactive.
